The source made the active and inactive calls. The calls were made as follows: active = hit-call score of the fitted dose curve at least 0.9, where 1 is the maximum; inactive = score below 0.9.
Legend:
[1] = APR_HepG2_CellCycleArrest_24hr: Apredica 24-hour HepG2 Assay for Cell Cycle Arrest (AID 2282905); details: imaging, actives raise or lower the signal;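 also: cell cycle arrest scored as ratio of 2N to 4N nuclear DNA content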
Outline: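 Cell cycle arrest is scored from nuclear DNA content measured by high-content imaging of Hoechst 33342-stained HepG2 cells following 24-hour treatment at ten concentrations up to 200 uM, with DMSO as baseline.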

[2] = APR_HepG2_NuclearSize_24hr: Apredica 24-hour HepG2 Assay for Nuclear Size (AID 2282907); details: high-content imaging, actives raise or lower the signal
Outline: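 Compounds in DMSO (final 0.5%) were added to human HepG2 hepatoma cells at ten concentrations up to 200 uM for 24 hr. Fixed nuclei were stained with Hoechst 33342, and nuclear diameter was quantified from automated images.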

[3] = APR_HepG2_MicrotubuleCSK_24hr: Apredica 24-hour HepG2 Assay for Microtubule CSK Stabilty (AID 2282909); details: HepG2 microtubule cytoskeleton imaging, actives raise or lower the signal
Outline: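 Steps: dose HepG2 for 24 h (0.39–200 uM, 0.5% DMSO); fix 30 min in 3.7% formaldehyde at room temperature; permeabilize; stain alpha-tubulin 60 min; image microtubule cytoskeleton at 20x. Signal change fitted in both directions relative to DMSO.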

[4] = APR_HepG2_MitoticArrest_24hr: Apredica 24-hour HepG2 Assay for Mitotic Arrest (AID 2282910); details: high-content imaging, actives raise or lower the signal
Outline: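 Compounds are dosed onto HepG2 cells across ten concentrations up to 200 uM for 24 hr. Cells are then fixed in 3.7% formaldehyde, permeabilised, and labelled for phospho-histone H3 and nuclei; images are scored by cell cycle analysis and fitted bidirectionally relative to DMSO.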

[5] = APR_HepG2_MitoMembPot_24hr: Apredica 24-hour HepG2 Assay for Mitochondrial Membrane Potential (AID 2282911); details: imaging, actives raise or lower the signal
Outline: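 Cells are dosed for 24 hr across 0.39 to 200 uM with solvent held at 0.5% DMSO. They are then stained with 250 nM MitoTracker Red CMXRos for 30 min, fixed in 3.7% formaldehyde and imaged.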

[6] = APR_HepG2_MitoMass_24hr: Apredica 24-hour HepG2 Assay for Mitochondrial Mass (AID 2282912); details: high-content imaging, actives raise or lower the signal
Outline: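 The liver line HepG2 was dosed in duplicate across a 0.39–200 uM series, with final DMSO held at 0.5% v/v, and harvested at 24 hr. High-content imaging measured mitochondrial dye staining.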

[7] = APR_HepG2_p53Act_24hr: Apredica 24-hour HepG2 Assay for p53 Activation (AID 2282913); details: high-content imaging, actives raise or lower the signal;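 also: p53 protein immunofluorescence averaged per cell in HepG2 with Hoechst nuclei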
Outline: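 Human HepG2 liver cells; 24 hr cpd treatment, 0.39–200 uM, 0.5% DMSO final. Fixed in 3.7% formaldehyde, permeabilized with 0.5% Triton X-100, stained with anti-p53/Cy5 plus Hoechst 33342. Six images per well at 20x; gain or loss vs DMSO.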

[8] = APR_HepG2_CellLoss_72hr: Apredica 72-hour HepG2 Assay for Cell Loss (AID 2282915); details: high-content imaging
Outline: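 Cell number comes from Hoechst 33342-labelled nuclei, imaged at 20x after 3.7% formaldehyde fixation. Dosing was 0.39–200 uM, ten concentrations in duplicate, 0.5% DMSO final, for 72 h. Bidirectional fit relative to DMSO baseline.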

[9] = APR_HepG2_P-H2AX_72hr: Apredica 72-hour HepG2 Assay for H2AX Phosphorylation (AID 2282916); details: imaging, actives raise or lower the signal;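 also: phospho-histone H2A.x immunostain intensity per cell marking DNA damage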
Outline: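 Following 72 hr treatment with 0.39–200 uM compound, HepG2 cells were formaldehyde-fixed, permeabilized and stained for phospho-H2A.x; signal was measured by high-content imaging and fitted bidirectionally against DMSO controls.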

[10] = APR_HepG2_CellLoss_1hr: Apredica 1-hour HepG2 Assay for Cell Loss (AID 2282668); details: high-content imaging;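 also: curves fitted both ways against DMSO so gain or loss of cells counts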
Outline: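 HepG2 cells were treated for 1 h with compound at 0.39–200 uM, in duplicate, in 0.5% DMSO. After formaldehyde fixation, Hoechst 33342-stained nuclei were imaged on an ArrayScan to count cells. Data were fitted bidirectionally versus DMSO.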

[11] = APR_HepG2_MicrotubuleCSK_1hr: Apredica 1-hour HepG2 Assay for Microtubule CSK Stabilty (AID 2282669); details: HepG2 microtubule cytoskeleton imaging, actives raise or lower the signal
Outline: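 HepG2 cells exposed 1 h to 0.39–200 uM compound (0.5% DMSO, duplicates), then formaldehyde-fixed, permeabilized and immunostained for alpha-tubulin with Hoechst nuclei. Imaged by ArrayScan high-content analysis; bidirectional fit versus DMSO.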

[12] = APR_HepG2_NuclearSize_1hr: Apredica 1-hour HepG2 Assay for Nuclear Size (AID 2282670); details: high-content imaging, actives raise or lower the signal
Outline: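 HepG2 cells dosed 1 hr with 0.39–200 uM compound (0.5% DMSO), formaldehyde-fixed, Hoechst 33342-stained and imaged at 20x; nuclear diameter from nuclear stain, fitted bidirectionally against DMSO.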

[13] = APR_HepG2_P-H2AX_1hr: Apredica 1-hour HepG2 Assay for H2AX Phosphorylation (AID 2282673); details: high-content imaging, actives raise or lower the signal
Outline: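 HepG2 dosed 1 hr at 0.39-200 uM (0.5% DMSO final), duplicate. Fixed in 3.7% formaldehyde, Triton permeabilized, immunostained for phospho-histone H2A.x (1:200) with Hoechst 33342; ArrayScan 20x imaging, bidirectional fit vs DMSO.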

[14] = APR_HepG2_MitoMass_1hr: Apredica 1-hour HepG2 Assay for Mitochondrial Mass (AID 2282674); details: high-content imaging, actives raise or lower the signal
Outline: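 HepG2 cells dosed 1 hr with 0.39-200 uM compound (0.5% DMSO), duplicate wells. Mitochondria stained with 250 nM MitoTracker Red CMXRos for 30 min before formaldehyde fixation, imaged at 20x by ArrayScan; bidirectional fit versus DMSO.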

[15] = APR_HepG2_CellLoss_24hr: Apredica 24-hour HepG2 Assay for Cell Loss (AID 2282908); details: high-content imaging;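 as to AC50: fit in both directions so a hit may be cell loss or gain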
Outline: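 Cell number is quantified by fluorescence imaging of Hoechst 33342-stained nuclei following dosing at 0.39–200 uM in 0.5% DMSO. Curves are fitted in both directions from the DMSO baseline.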

[16] = APR_HepG2_CellCycleArrest_72hr: Apredica 72-hour HepG2 Assay for Cell Cycle Arrest (AID 2282914); details: high-content imaging, actives raise or lower the signal
Outline: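 Read-out is Hoechst-stained nuclear DNA content measured by automated fluorescence imaging (20x, six images per well), fitted in both directions relative to DMSO. Human HepG2 liver cells received 0.39–200 uM compound for 72 hr at 0.5% v/v DMSO.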

Measured: AC50

C[C@]12C[C@H](O)[C@H]3[C@@H](CCC4=CC(=O)CC[C@@]43C)[C@@H]1CC[C@@H]2C(=O)CO
inactive: [3] | [4] | [6]
active: [1] 114 µM | [2] 109 µM | [5] 82.9 µM | [7] 86.2 µM | [8] 32.9 µM | [9] 34.5 µM

CCC(O)=C1C(=O)CC(C(=O)O)CC1=O (stereo unspecified)
not listed: [16]
inactive: all other assays above

O=C(Nc1ccc([N+](=O)[O-])cc1Cl)c1cc(Cl)ccc1O
active: [1] 0.0918 µM | [15] 0.332 µM | [3] 0.672 µM | [4] 0.784 µM | [6] 2.63 µM | [7] 1.49 µM | [8] 0.331 µM
not listed: [16]
inactive: all other assays above

COC(=O)c1ccc(CNS(C)(=O)=O)cc1S(=O)(=O)NC(=O)Nc1nc(OC)cc(OC)n1
not listed: [15] | [16]
inactive: all other assays above

CCOC(=O)[C@H](C)Oc1ccc(Oc2nc3ccc(Cl)cc3o2)cc1
active: [5] 96.7 µM | [8] 117 µM
not listed: [15] | [16]
inactive: all other assays above

O=C(c1ccc(O)cc1O)c1ccc(O)cc1O
active: [5] 2.29 µM
inactive: [1] | [2] | [3] | [4] | [6] | [7] | [8] | [9]

CCCCOC(=O)C(C)Oc1ccc(Oc2ccc(C(F)(F)F)cn2)cc1 (stereo unspecified)
not listed: [15]
inactive: all other assays above

C#C[C@]1(O)CC[C@H]2[C@@H]3CCC4=CC(=O)CC[C@@H]4[C@H]3CC[C@@]21CC
not listed: [10] | [11] | [12] | [13] | [14] | [15]
inactive: all other assays above

COC(=O)CSc1cc(N=c2sc(=O)n3n2CCCC3)c(F)cc1Cl
active: [15] 103 µM | [8] 98.9 µM
inactive: all other assays above

CC(C)CCCCCCc1ccc(O)cc1
inactive: [2] | [7]
active: [1] 96.8 µM | [3] 65.4 µM | [4] 26.3 µM | [5] 115 µM | [6] 34.5 µM | [8] 28.8 µM | [9] 30.1 µM

CCNc1nc(N)nc(Cl)n1
not listed: [15] | [16]
inactive: all other assays above

O=C(O)C1(C(=O)Nc2ccc(Cl)cc2Cl)CC1
not listed: [15] | [16]
inactive: all other assays above

CCCCCOC(=O)COc1cc(N2C(=O)C3=C(CCCC3)C2=O)c(F)cc1Cl
active: [8] 105 µM
not listed: [7] | [15] | [16]
inactive: all other assays above

O=C(O)c1ccccc1
inactive: [1] | [2] | [3] | [4] | [5] | [6] | [7] | [8] | [9]

O=C(c1ccccc1)C1CCCCC1
inactive: [1] | [2] | [3] | [4] | [5] | [6] | [7] | [8] | [9]

CCN(Cc1c(F)cccc1Cl)c1c([N+](=O)[O-])cc(C(F)(F)F)cc1[N+](=O)[O-]
active: [8] 33.5 µM
inactive: all other assays above

— PubChem BioAssay (EPA / NIEHS)
